Data as given in PubChem BioAssay (EPA / NIEHS).
Active and inactive are the calls of the source. Rule for the calls: active = hit-call score of the fitted dose curve at least 0.9, where 1 is the maximum; inactive = score below 0.9.

Legend:
[1] = ATG_GRE_CIS: Attagene CIS-FACTORIAL HepG2 Assay for human Glucocorticoid Response Elements (GRE) (AID 2282947); conditions: HepG2 GRE cis-reporter, Attagene multiplex mRNA; actives raise or lower the signal
In short: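 Reporter transcripts read by RT-PCR with capillary electrophoresis fluorescence after a 24 h chemical exposure of HepG2 cells transiently transfected with multiple cis-element reporter units. Gain or loss fitted against DMSO.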

[2] = ATG_ISRE_CIS: Attagene CIS-FACTORIAL HepG2 Assay for human Interferon Regulatory Factor 1 (IRF1) binding to an Interferon-Stimulated Response Element (ISRE) (AID 2282948); conditions: HepG2 ISRE cis-reporter (Attagene), mRNA transcription readout; actives raise or lower the signal
In short: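 Signal reflects induction or loss of ISRE-linked reporter mRNA in transiently transfected HepG2 cells after a 24 h treatment, detected by fluorescent RT-PCR fragments on capillary electrophoresis and normalised to DMSO.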

[3] = ATG_M_32_CIS: Attagene CIS-FACTORIAL HepG2 Assay for M32 Transcription Factor (Internal Marker) (AID 2282949); conditions: HepG2 Attagene cis-factorial M32 reporter, mRNA; actives raise or lower the signal;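 note: background control marker of the multiplexed CIS panel rather than a real target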
In short: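 HepG2 transfectants (cis-regulated reporter transcription units) dosed 24 h. Reporter mRNA by RT-PCR plus CE, analysed as gain or loss relative to DMSO.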

[4] = ATG_M_06_CIS: Attagene CIS-FACTORIAL HepG2 Assay for M06 Transcription Factor (Internal Marker) (AID 2282950); conditions: HepG2 Attagene CIS-FACTORIAL M06 internal marker reporter; actives raise or lower the signal
In short: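 Terse: HepG2, transient MRTU transfection (FuGene 6), 24 h dosing; total RNA, oligo(dT) RT, PCR, FAM label, HpaI cut, capillary electrophoresis; bidirectional fit vs DMSO baseline; background-control endpoint.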

[5] = biological target: Hypoxia-inducible factor 1-alpha (Homo sapiens) (UniProt Q16665); assay: ATG_HIF1a_CIS: Attagene CIS-FACTORIAL HepG2 Assay for human Hypoxia Inducible Factor 1 (HIF1A) (AID 2282951); conditions: HepG2 Attagene cis-factorial HIF1a reporter transcription; actives raise or lower the signal
Hypoxia-inducible factor 1-alpha (Homo sapiens), sequence (Q16665 whole entry, looked up): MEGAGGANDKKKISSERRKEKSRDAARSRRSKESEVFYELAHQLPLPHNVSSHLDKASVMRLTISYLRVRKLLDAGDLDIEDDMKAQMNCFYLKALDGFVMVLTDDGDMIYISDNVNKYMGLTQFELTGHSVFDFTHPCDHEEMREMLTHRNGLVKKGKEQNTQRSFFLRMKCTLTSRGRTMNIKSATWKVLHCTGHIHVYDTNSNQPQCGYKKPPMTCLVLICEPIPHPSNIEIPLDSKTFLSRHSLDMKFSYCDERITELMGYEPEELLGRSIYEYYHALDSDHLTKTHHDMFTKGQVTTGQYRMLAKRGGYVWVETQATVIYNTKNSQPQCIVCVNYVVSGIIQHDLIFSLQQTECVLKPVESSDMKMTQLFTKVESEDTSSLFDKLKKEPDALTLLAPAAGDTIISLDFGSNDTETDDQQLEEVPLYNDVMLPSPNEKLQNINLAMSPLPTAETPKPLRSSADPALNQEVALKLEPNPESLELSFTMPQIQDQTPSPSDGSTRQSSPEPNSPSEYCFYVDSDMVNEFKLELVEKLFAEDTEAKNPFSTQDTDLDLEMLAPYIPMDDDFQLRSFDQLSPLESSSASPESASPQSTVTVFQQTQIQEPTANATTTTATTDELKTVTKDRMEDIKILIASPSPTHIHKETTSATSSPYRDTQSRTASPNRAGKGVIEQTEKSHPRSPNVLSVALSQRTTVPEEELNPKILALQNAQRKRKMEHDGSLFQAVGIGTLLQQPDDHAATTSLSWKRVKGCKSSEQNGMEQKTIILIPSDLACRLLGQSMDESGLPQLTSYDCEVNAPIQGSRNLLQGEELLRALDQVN
In short: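 HepG2, transient cis-reporter library, 24 h dosing. RNA → RT (oligo dT) → PCR → 6-FAM primer extension → HpaI → CE. Bidirectional curve fit vs DMSO.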

[6] = biological target: Hepatocyte nuclear factor 6 (Homo sapiens) (UniProt Q9UBC0); assay: ATG_HNF6_CIS: Attagene CIS-FACTORIAL HepG2 Assay for human Hepatocyte Nuclear Factor 6 (HNF6) (AID 2282952); conditions: HepG2 Attagene cis-factorial HNF6 reporter transcription; actives raise or lower the signal
Hepatocyte nuclear factor 6 (Homo sapiens), sequence (Q9UBC0 whole entry, looked up): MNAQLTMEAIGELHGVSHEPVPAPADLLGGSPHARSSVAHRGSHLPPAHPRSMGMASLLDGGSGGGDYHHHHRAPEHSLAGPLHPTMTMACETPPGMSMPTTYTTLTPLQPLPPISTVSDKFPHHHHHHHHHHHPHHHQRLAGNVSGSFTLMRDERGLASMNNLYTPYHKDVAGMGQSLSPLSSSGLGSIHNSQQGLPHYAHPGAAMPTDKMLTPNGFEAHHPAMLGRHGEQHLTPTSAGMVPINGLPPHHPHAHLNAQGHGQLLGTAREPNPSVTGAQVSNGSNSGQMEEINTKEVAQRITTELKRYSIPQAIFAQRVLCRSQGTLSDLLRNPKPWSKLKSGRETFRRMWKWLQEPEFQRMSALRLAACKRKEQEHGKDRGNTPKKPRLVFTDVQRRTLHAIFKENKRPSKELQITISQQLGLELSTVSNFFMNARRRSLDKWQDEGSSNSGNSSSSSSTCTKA
In short: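 Endogenous transcription factor activity in human HepG2 liver cells was captured through cis-regulated reporter constructs. After 24 h treatment, reporter mRNA was measured by RT-PCR with capillary electrophoresis, and activity was fitted in both directions relative to DMSO.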

[7] = biological target: Heat shock factor protein 1 (Homo sapiens) (UniProt Q00613); assay: ATG_HSE_CIS: Attagene CIS-FACTORIAL HepG2 Assay for human Heat Shock Transcription Factor 1 (HSE) (AID 2282953); conditions: HepG2 HSE cis-reporter, Attagene RNA transcription; actives raise or lower the signal
Heat shock factor protein 1 (Homo sapiens), sequence (Q00613 whole entry, looked up, the tested form may be a part): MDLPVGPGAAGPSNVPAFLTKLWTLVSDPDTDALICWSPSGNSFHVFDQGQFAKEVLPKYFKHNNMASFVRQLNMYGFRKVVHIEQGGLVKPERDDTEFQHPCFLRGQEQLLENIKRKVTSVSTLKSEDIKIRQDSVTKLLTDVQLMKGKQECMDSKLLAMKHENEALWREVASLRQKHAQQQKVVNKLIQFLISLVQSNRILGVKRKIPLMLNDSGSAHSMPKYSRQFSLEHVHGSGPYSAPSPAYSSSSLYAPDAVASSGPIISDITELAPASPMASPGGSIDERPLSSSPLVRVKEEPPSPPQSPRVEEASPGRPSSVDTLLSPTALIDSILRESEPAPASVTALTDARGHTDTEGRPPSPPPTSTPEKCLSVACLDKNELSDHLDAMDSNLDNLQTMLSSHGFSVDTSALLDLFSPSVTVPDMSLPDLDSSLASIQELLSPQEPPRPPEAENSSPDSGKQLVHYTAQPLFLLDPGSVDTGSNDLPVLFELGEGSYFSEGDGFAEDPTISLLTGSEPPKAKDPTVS
In short: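 Read-out: fluorescence of reporter-specific RT-PCR fragments separated by capillary electrophoresis. HepG2 carrying transfected cis-element reporter units; 24 h dosing; activity fitted in both directions relative to DMSO baseline.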

[8] = ATG_MRE_CIS: Attagene CIS-FACTORIAL HepG2 Assay for human Metal Responsive Element (MRE) (AID 2282954); conditions: HepG2 MRE cis-reporter transcription, Attagene multiplex; actives raise or lower the signal
In short: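 Endogenous MRE-dependent transcription read as reporter mRNA in transiently transfected human HepG2 cells at 24 h. RNA reverse-transcribed, PCR-amplified, labelled and resolved by capillary electrophoresis; gain or loss relative to DMSO.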

[9] = biological target: Bile acid receptor (Homo sapiens) (UniProt Q96RI1); assay: ATG_IR1_CIS: Attagene CIS-FACTORIAL HepG2 Assay for human Nuclear Receptor Subfamily 1 Group H Member 4 (NR1H4), IR1 submotif (AID 2282946); conditions: IR1 reporter transcription, actives raise or lower the signal
Bile acid receptor (Homo sapiens), sequence (Q96RI1 whole entry, looked up): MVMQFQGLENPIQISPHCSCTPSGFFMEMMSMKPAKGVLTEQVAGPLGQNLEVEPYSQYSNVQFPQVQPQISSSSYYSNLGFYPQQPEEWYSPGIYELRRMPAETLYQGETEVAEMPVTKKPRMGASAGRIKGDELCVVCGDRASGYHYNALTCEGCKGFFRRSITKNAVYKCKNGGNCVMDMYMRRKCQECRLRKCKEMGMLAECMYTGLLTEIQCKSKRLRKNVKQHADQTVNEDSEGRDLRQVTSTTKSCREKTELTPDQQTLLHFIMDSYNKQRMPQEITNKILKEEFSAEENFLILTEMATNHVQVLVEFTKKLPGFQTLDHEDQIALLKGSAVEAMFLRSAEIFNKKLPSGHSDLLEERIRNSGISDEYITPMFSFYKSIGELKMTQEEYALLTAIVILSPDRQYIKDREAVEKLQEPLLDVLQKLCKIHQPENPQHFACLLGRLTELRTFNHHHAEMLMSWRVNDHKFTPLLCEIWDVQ
In short: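 HepG2 cells transiently transfected with multiplexed cis-element reporter units read endogenous transcription factor activity. After 24 h compound exposure, reporter mRNA was quantified by RT-PCR, fluorescent labelling, HpaI digestion and capillary electrophoresis; bidirectional fitting versus DMSO baseline.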

[10] = ATG_PBREM_CIS: Attagene CIS-FACTORIAL HepG2 Assay for human Phenobarbital-responsive Enhancer Module (PBREM) (AID 2282955); conditions: HepG2 PBREM cis-reporter, Attagene multiplexed transcription; actives raise or lower the signal
In short: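 HepG2, transient MRTU transfection, 24 h dosing; RNA → oligo(dT) RT → PCR → 6-FAM extension → HpaI → CE. Bidirectional fit vs DMSO.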

Compound	outcome [1]	outcome [2]	outcome [3]	outcome [4]	outcome [5]	outcome [6]	outcome [7]	outcome [8]	AC50 [9]	outcome [9]	outcome [10]
CC1OC1C1CCC2(C)OC2C1 (configuration not stated)	inactive	inactive	inactive	inactive	inactive	inactive	inactive	inactive			
O=C(Cl)c1cc(C(=O)Cl)cc(C(=O)Cl)c1		inactive	inactive		inactive	inactive		inactive	153 µM (active)		
CCCOCCOCCOCCO			inactive	inactive	inactive	inactive	inactive	inactive		inactive	
CC[C@H]1OC(=O)[C@H](C)[C@@H](O[C@H]2C[C@@](C)(OC)[C@@H](O)[C@H](C)O2)[C@H](C)[C@@H](O[C@@H]2O[C@H](C)C[C@H](N(C)C)[C@H]2O)[C@](C)(O)C[C@@H](C)C(=NOCOCCOC)[C@H](C)[C@@H](O)[C@]1(C)O		inactive	inactive		inactive	inactive	inactive	inactive		inactive	
Nc1ccc(Oc2ccc(N)c(N)c2)cc1		inactive	inactive	inactive	inactive			inactive		inactive	
O=c1n(CCO)c(=O)n(CCO)c(=O)n1CCO		inactive	inactive	inactive	inactive		inactive	inactive		inactive	inactive
